Compounds with a hit are over-represented: about 1.4% of the library has one in this group of screens.
KCNH2 3.1 block: KCNH2 3.1 (human) potassium channel inhibition; hit rate 0.95% among 340,000; activity change, % (tested at about 1.8 µM); AID 720553; U2OS KCNH2 3.1, thallium flux FluxOr; active compounds read low;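 active = maximum activity change below -70%; inconclusive = maximum activity change from -70% to -50%; inactive = maximum activity change above -50%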;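 also: thallium influx rate constant from kinetic fluorescence after stimulation buffer; % is scaled to controls: 0 for no effect and ±100 for the full control effect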
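Thallium flux via FluxOr fluorescence (Red40 quencher, 45 min loading) in U2OS cells virally expressing the KCNH2 3.1 isoform (1.77 x 10^8 /mL virus, overnight at 37 C). Rate constants from 2-min kinetic reads post-stimulation, normalised to positive and negative controls.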
S-ASM inh: blocks human secretory acid sphingomyelinase. P17405. placental ASM, HMU-PC fluorogenic substrate, 60 min. Potency, µM (doses to about 57.5 µM), for the others: at the highest dose activity change, negative = inhibition, most hits filed as inhibitors. hit rate 0.006% among 340,000. AID 504937; also: potency is read from the fitted curve at half-maximal effect
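qHTS format. ASM enzyme prepared from human placenta hydrolyses the fluorogenic substrate HMU-PC0 (9 uM final) over 60 min at 37 °C after a 10 min compound preincubation.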
uPA generation: inhibitors of cell surface uPA generation | cell surface uPA generation assay, qHTS | Potency, µM (doses to about 38.3 µM), without a hit: at the highest dose activity change, negative = inhibition, actives largely listed as inhibitors | hit rate 0.31% among 330,000 | AID 540303; active = well fitted inhibition curve with a large enough effect; inconclusive = small, poorly fitted or top-dose-only effect; inactive = no such curve, though single readings can be large or run the other way; tested in mouse RAW 264.7 cells; also: potency is read from the fitted curve at half-maximal effect; % is scaled to controls: 0 for no effect and ±100 for the full control effect; nearly all actives have a fitted effect of over 55% in size
MmCpn inh: M. maripaludis TRiC chaperonin inhibition; purified Mm-Cpn ATPase, ADP Transcreener TR-FRET; Potency, µM (highest dose often 76.9 µM), for inactives: top-dose activity, negative = inhibition, actives largely listed as inhibitors; hit rate 0.031% among 330,000; AID 504842; also: potency is read from the fitted curve at half-maximal effect; % is scaled to controls: 0 for no effect and ±100 for the full control effect; nearly all actives have a fitted effect of over 80% in size
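Reaction buffer contained 30 mM Tris pH 7.4, 100 mM KCl, 5 mM MgCl2 and 1 mM DTT. Mm-CPN (25 nM final) hydrolysed 10 uM ATP over 30 min at 37°C; ADP was read by HTRF.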
p53 reactivation: restores transcriptional activity of mutant p53 | hit rate 0.063% among 320,000 | H1299 p53-A138V BP100-luciferase reporter, luminescence, 24 h | Potency, µM (doses to about 92.2 µM), inactives show top-dose activity change, positive = activation, most hits filed as activators; also: potency is read from the fitted curve at half-maximal effect; % of control where 0% means no effect; nearly all actives have a fitted effect of over 45% in size
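p53-null H1299 cells stably carrying temperature-sensitive p53-A138V and a BP100-luciferase reporter were pinned with compounds (4-point, 1:5 series) and held 24 hrs at 37 deg C. Luminescence was read 10 min after detection reagent.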
hERG WT inh: blocks the wildtype human KCNH2 potassium channel | U2OS, BacMam KCNH2, thallium flux FluxOr; active compounds read low | AID 720551 | activity change, % at 1.84 µM | Q12809 | hit rate 0.37% among 340,000;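 active = maximum activity change below -70%; inconclusive = maximum activity change between -70% and -50%; inactive = maximum activity change above -50%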; also: % is scaled to controls: 0 for no effect and ±100 for the full control effect
Target sequence (Q12809 whole entry, looked up): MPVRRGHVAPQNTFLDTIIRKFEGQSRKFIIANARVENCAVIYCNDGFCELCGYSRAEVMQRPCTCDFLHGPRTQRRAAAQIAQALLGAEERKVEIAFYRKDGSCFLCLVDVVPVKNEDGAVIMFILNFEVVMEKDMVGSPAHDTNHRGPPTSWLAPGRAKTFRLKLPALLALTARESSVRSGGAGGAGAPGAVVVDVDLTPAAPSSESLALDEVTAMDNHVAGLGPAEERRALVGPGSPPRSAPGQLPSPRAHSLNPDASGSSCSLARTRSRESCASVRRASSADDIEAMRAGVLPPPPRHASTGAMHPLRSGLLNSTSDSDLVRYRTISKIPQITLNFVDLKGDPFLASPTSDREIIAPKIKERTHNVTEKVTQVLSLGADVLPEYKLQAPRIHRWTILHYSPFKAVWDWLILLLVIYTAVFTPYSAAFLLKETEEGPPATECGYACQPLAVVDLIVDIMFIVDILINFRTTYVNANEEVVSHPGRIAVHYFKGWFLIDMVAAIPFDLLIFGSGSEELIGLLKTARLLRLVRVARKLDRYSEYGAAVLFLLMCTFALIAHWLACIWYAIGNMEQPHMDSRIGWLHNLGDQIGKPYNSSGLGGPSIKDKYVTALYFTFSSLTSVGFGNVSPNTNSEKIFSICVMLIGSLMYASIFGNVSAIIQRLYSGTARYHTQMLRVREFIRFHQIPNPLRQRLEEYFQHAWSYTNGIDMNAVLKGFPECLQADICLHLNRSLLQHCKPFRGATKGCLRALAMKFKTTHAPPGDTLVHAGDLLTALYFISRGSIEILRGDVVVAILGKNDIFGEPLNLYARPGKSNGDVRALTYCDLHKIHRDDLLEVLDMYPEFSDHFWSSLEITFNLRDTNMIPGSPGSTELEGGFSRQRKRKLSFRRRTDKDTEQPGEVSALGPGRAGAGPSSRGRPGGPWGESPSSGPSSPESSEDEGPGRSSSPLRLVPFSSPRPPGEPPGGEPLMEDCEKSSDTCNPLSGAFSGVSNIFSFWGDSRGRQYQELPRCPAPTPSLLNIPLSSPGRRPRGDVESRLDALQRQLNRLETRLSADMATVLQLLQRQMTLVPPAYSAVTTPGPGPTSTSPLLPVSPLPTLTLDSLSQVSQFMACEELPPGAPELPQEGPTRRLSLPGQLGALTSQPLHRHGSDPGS
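U2OS cells were transduced with wild-type KCNH2 virus (2.03 x 10^8 / mL) for 4 h at room temperature, then cultured overnight at 37 C. Thallium flux was read with FluxOr dye. Rate constants were normalized to DMSO controls.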
* marks the source's active call; other numbers are inactive results. Unless noted, calls follow the shape of the dose curve; as a rule, active = well fitted curve in the direction sought with a large enough effect; inconclusive = small, poorly fitted or top-dose-only effect, or another doubt; inactive = no such curve, though single readings can be large; an effect the other way counts as inactive or inconclusive.

For CSc1ccc(CN2CCN(c3ccccc3C)CC2)cc1 the results were KCNH2 3.1 block -114*, S-ASM inh -1%, uPA generation 2%, MmCpn inh 0% and hERG WT inh -129*.
Cc1nn(-c2nccs2)c2c1C(=O)CC(C)(C)C2Br (stereo unspecified) was read as KCNH2 3.1 block -3, S-ASM inh -4%, uPA generation inconclusive and hERG WT inh 4.
For COP(=O)(/C=C(\Cl)c1ccccc1)/C=C(\Cl)c1ccccc1 the results were KCNH2 3.1 block -3, S-ASM inh -4%, uPA generation -10%, MmCpn inh 1%, p53 reactivation -2% and hERG WT inh 8.
For CCCCCCn1c(O)c(C=NC2CCN(Cc3ccccc3)CC2)c(=O)[nH]c1=O the results were KCNH2 3.1 block -95*, S-ASM inh 0%, uPA generation 2%, MmCpn inh -1%, p53 reactivation -8% and hERG WT inh -1.
O=C1N[C@@H](Cc2c[nH]c3ccccc23)COC(=O)[C@@H](Cc2ccc(F)cc2)CC/C=C/C[C@@H]1CC(=O)N(CCO)Cc1ccccc1 was read as KCNH2 3.1 block 0, S-ASM inh -10%, uPA generation inconclusive, MmCpn inh -5%, p53 reactivation 14% and hERG WT inh 1.
For COc1ccc(-c2noc(=O)n2Cc2cc(C)ccc2C)cc1 the results were KCNH2 3.1 block -24, S-ASM inh -1%, uPA generation inconclusive, MmCpn inh -3%, p53 reactivation 1% and hERG WT inh -7.
Cc1ccc(-c2cc(-c3ccccc3)cc(-c3ccccc3)[n+]2-c2ccccc2)cc1 was read as KCNH2 3.1 block -38, S-ASM inh -3%, uPA generation 10µM*, MmCpn inh 0%, p53 reactivation -24% and hERG WT inh -13.
`Cc1ccsc1C(=O)C1CCCN(Cc2cccn2-c2ccccn2)C1` (stereo unspecified) gave KCNH2 3.1 block -75*, S-ASM inh -4%, uPA generation -8%, MmCpn inh 3%, p53 reactivation -1% and hERG WT inh -26.
For COc1ccc(-c2c(-c3cc(OC)cc(OC)c3)n(C)c3ccc(-c4ccc(S(N)(=O)=O)cc4)cc23)cc1 the results were KCNH2 3.1 block -89*, S-ASM inh 17%, uPA generation inconclusive, MmCpn inh -9%, p53 reactivation -13% and hERG WT inh 15.
Screening Cn1cc(C(=O)CCl)c2ccccc21 returned KCNH2 3.1 block 9, S-ASM inh 4%, uPA generation inconclusive, MmCpn inh 1% and p53 reactivation -11%.
For Cc1n[nH]c(C)c1CCCCOc1ccccc1[N+](=O)[O-] the results were KCNH2 3.1 block -1, S-ASM inh 0%, uPA generation inconclusive, MmCpn inh 0% and hERG WT inh 11.
`COC(=O)C1=C(c2ccccc2OCc2ccccc2)C[C@@H]2CC[C@H]1N2C(=O)NCc1ccc(Br)cc1` gave KCNH2 3.1 block -82*, S-ASM inh -1%, uPA generation inconclusive, MmCpn inh -3%, p53 reactivation 0% and hERG WT inh 0.
`CC12CCC(=O)C=C1CCC1C2CCC2(C)C(O)CCC12` (stereo unspecified) gave S-ASM inh -4%, uPA generation 5%, MmCpn inh 1% and p53 reactivation 0%.
For O=C1c2ccccc2-c2cccc3cccc1c23 the results were KCNH2 3.1 block 0, S-ASM inh 40%, uPA generation 8.9µM* and hERG WT inh 1.
Screening N[C@@H](Cc1ccc(N(CCCl)CCCl)cc1)C(=O)O returned KCNH2 3.1 block -3, S-ASM inh 5%, uPA generation 2.5µM*, MmCpn inh 1%, p53 reactivation 0% and hERG WT inh -3.
For ClC1=C(Cl)C(Cl)=C(Cl)C1=C/C=C/c1ccccc1 the results were KCNH2 3.1 block 14, S-ASM inh -14%, uPA generation 2%, MmCpn inh -2%, p53 reactivation inconclusive and hERG WT inh 4.
Screening Cc1ccc(S(=O)(=O)Nc2ccc3c(c2)C(=O)N([C@H](C)CO)C[C@H](C)[C@@H](CN(C)Cc2ccc(-c4ccccc4)cc2)O3)cc1 returned KCNH2 3.1 block -34, S-ASM inh -14%, uPA generation inconclusive, MmCpn inh 0%, p53 reactivation 8% and hERG WT inh -6.
Screening O=c1[nH]c(=S)n(Cc2ccc(F)cc2)c(O)c1C=NCCCn1ccnc1 returned KCNH2 3.1 block -84*, S-ASM inh 2%, uPA generation -8%, MmCpn inh 3%, p53 reactivation -3% and hERG WT inh -37.
For Fc1ccccc1CNC1CN2CCC1CC2 (stereo unspecified) the results were KCNH2 3.1 block 6, S-ASM inh 2%, uPA generation -8%, MmCpn inh 1%, p53 reactivation -3% and hERG WT inh 1.
O=C(CCCN1CCC(n2c(=O)[nH]c3ccccc32)CC1)c1ccc(F)cc1 was read as KCNH2 3.1 block -71*, S-ASM inh -1%, uPA generation 14%, MmCpn inh -2%, p53 reactivation -6% and hERG WT inh -11.
Screening Ic1ccccc1CN[C@@H]1C2CCN(CC2)[C@@H]1C(c1ccccc1)c1ccccc1 returned KCNH2 3.1 block -75*, S-ASM inh inconclusive, uPA generation -5%, MmCpn inh 3%, p53 reactivation -17% and hERG WT inh 5.
Screening CCOC(=O)C1(CCc2ccccc2)CCN(Cc2ccc(NC(C)=O)cc2)CC1 returned KCNH2 3.1 block -6, S-ASM inh -4%, uPA generation -1%, MmCpn inh 1%, p53 reactivation 3% and hERG WT inh -3.
For CN1CCc2c(C#N)c(Cl)nc(Cl)c2C1 the results were KCNH2 3.1 block 11, S-ASM inh inactive, uPA generation 11µM*, MmCpn inh 1% and p53 reactivation inconclusive.
Screening Cn1cc(S(=O)(=O)N2CCc3ccccc32)cc1C(=O)NC(C)(C)C returned KCNH2 3.1 block -4, S-ASM inh -1%, uPA generation inconclusive, MmCpn inh 0%, p53 reactivation 11% and hERG WT inh -5.

Screens from PubChem BioAssay.
